Measured values: PubChem BioAssay
Activity calls are given as the source filed them. Unless noted, how the calls were made is not given here.

Tests used:
[1] = test system: Wnt5a (protein binding on small-molecule microarray); assay: small molecules binding Wnt5a protein – biophysical, small-molecule microarray, 635/667 nm fluorescence, primary screen (AID 1142); settings: 635 nm fluorescence, higher = more signal;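 further: fluorescence read at 667 nm with signal to noise per printed feature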
[2] = ATP-based viability of Huh7 replicon cells – cell-based, CellTiter-Glo luminescence, basal, 48 h, cytotoxicity control for HCV replication inhibitor project, primary screen (AID 1143); settings: higher = more signal, called active from +8 up or from −8 down;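 further: Huh7 hepatoma cells carrying a hepatitis C replication reporter with no stimulus; test concentration not given here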
[3] = Pseudomonas biofilm growth suppression – PAO1 strain, BacTiter-Glo luminescence, LB-PBS, primary screen (AID 1144); settings: P. aeruginosa PAO1 biofilm, 12 h, higher = more signal
[4] = basal CRE-LacZ reporter activity in PC12 – cell-based, unstimulated, primary screen (AID 1145); settings: no forskolin, luminescence, 4.5 h, higher = more signal, called active from +8 up or from −8 down
[5] = forskolin-driven CRE-LacZ activity in PC12 – cell-based, CRE-LacZ reporter, forskolin-stimulated, primary screen (AID 1146); settings: luminescence, 4.5 h, higher = more signal, called active from +8 up or from −8 down;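 further: PC12 cells with 6xCRE LacZ reporter stimulated by forskolin 10 µM; beta-galactosidase reporter signal reflecting CREB driven transcription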
[6] = molecular target: Streptavidin (Streptomyces avidinii) (UniProt P22629); assay: compounds binding control protein streptavidin – biophysical, small-molecule microarray, 635/667 nm fluorescence, artefact control for SMM compound annotation, primary screen (AID 1147); settings: higher = more signal;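 further: signal reflects streptavidin binding to arrayed compounds as a control protein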
[7] = probe aInhba binding on compound microarray – biochemical, small-molecule microarray, 635/667 nm fluorescence, primary screen (AID 1148); settings: higher = more signal;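 further: score merges 667nm spot fluorescence with signal-to-noise for antibody binding to printed compounds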
Torsin-1A (Homo sapiens) [8] = molecular target: Torsin-1A (Homo sapiens) (UniProt O14656); assay: TOR1A wild-type binding on microarray – cell lysate, small-molecule microarray, lysate, 635/667 nm, primary screen (AID 1149); settings: COS7 hTOR1A-WT lysate, 635 nm fluorescence, higher = more signal
Torsin-1A (Homo sapiens) [9] = molecular target: Torsin-1A (Homo sapiens) (UniProt O14656); assay: torsin A mutant lysate binding on microarrays – cell lysate, small-molecule microarray, COS7 lysate, 635/667 nm fluorescence, primary screen (AID 1150); settings: COS7 hTOR1A mutant lysate, 635 nm fluorescence, higher = more signal;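 further: score pools 667 nm emission and signal to noise measuring lysate protein binding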
[10] = test system: Sonic hedgehog protein (Shh); assay: Sonic hedgehog microarray binding compounds – biochemical, small-molecule microarray, 635/667 nm fluorescence, primary screen (AID 1151); settings: 635 nm fluorescence, higher = more signal;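 further: Shh protein binding to compounds spotted on small-molecule microarray slides; score combines spot fluorescence intensity with signal-to-noise across triplicate slides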
[11] = optical density shifts of acrAB sulA E. coli – strain DRC41, OD650, 48 h, E. coli filamentation inducer project, primary screen (AID 1152); settings: higher = more signal, called active from +8 up or from −8 down;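 further: E. coli MC1000 strain DRC41 lacking acrAB efflux pump and sulA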
[12] = probe aLefty1 binding on compound microarray – biochemical, small-molecule microarray, 635/667 nm fluorescence, primary screen (AID 1153); settings: higher = more signal;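 further: score merges spot fluorescence with signal-to-noise ratio from the scanned slide images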
[13] = plasmodial surface anion channel blockers, osmotic lysis – cell-based, P. falciparum Indochina, OD700, 1 h, primary screen (AID 1154); settings: P. falciparum Indochina infected RBC osmotic lysis, higher = more signal, called active from +8 up or from −8 down
[14] = plasmodial surface anion channel blockers, osmotic lysis – cell-based, P. falciparum Indochina, OD700, 2 h, primary screen (AID 1155);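 further: lysis reports solute entry through the parasite surface anion channel PSAC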; settings: P. falciparum Indochina infected erythrocytes, higher = more signal, called active from +8 up or from −8 down
[15] = changes in parasitized red cell lysis, either direction – P. falciparum Indochina, OD700, 3 h, PSAC antagonist project, primary screen (AID 1156); settings: P. falciparum-infected erythrocytes, osmotic lysis, higher = more signal, called active from +8 up or from −8 down
[16] = plasmodial surface anion channel blockers, osmotic lysis – cell-based, P. falciparum Indochina, OD700, 18 h, primary screen (AID 1157); settings: P. falciparum Indochina infected erythrocytes, osmotic lysis OD700, 18 h; higher = more signal, called active from +8 up or from −8 down
[17] = S6 kinase pathway phospho-S6 level changes – cell-based, A549, cytoblot, luminescence, serum-stimulated, primary screen (AID 1158); settings: 5 h, higher = more signal;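 further: serum-stimulated A549 lung adenocarcinoma cells; signal is phosphorylated S6 detected by cytoblot immunostaining with HRP secondary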
[18] = molecular target: NADPH oxidase 2 (Homo sapiens) (UniProt P04839); assay: compounds shifting NOX2 Amplex Red fluorescence – cell-based, HEK293-NOX2, PMA-stimulated, NOX inhibitor project, primary screen (AID 1159); settings: 45 min, higher = more signal, called active from +8 up or from −8 down; further: test concentration not given here
[19] = molecular target: NADPH oxidase 4 (Homo sapiens) (UniProt Q9NPH5); assay: compounds shifting NOX4 Amplex Red fluorescence – cell-based, HEK293-NOX4, tetracycline-induced, NOX inhibitor project, primary screen (AID 1160); settings: HEK293-NOX4, Amplex Red H2O2 fluorescence, 45 min; higher = more signal, called active from +8 up or from −8 down
[20] = molecular target: NADPH oxidase 5 (Homo sapiens) (UniProt Q96PH1); assay: compounds shifting NOX5 Amplex Red fluorescence – cell-based, HEK293-NOX5, NOX inhibitor project, primary screen (AID 1161); settings: HEK293-NOX5, ionomycin, 45 min, higher = more signal
Sequence of NADPH oxidase 5 (Homo sapiens) (Q96PH1 whole entry, looked up): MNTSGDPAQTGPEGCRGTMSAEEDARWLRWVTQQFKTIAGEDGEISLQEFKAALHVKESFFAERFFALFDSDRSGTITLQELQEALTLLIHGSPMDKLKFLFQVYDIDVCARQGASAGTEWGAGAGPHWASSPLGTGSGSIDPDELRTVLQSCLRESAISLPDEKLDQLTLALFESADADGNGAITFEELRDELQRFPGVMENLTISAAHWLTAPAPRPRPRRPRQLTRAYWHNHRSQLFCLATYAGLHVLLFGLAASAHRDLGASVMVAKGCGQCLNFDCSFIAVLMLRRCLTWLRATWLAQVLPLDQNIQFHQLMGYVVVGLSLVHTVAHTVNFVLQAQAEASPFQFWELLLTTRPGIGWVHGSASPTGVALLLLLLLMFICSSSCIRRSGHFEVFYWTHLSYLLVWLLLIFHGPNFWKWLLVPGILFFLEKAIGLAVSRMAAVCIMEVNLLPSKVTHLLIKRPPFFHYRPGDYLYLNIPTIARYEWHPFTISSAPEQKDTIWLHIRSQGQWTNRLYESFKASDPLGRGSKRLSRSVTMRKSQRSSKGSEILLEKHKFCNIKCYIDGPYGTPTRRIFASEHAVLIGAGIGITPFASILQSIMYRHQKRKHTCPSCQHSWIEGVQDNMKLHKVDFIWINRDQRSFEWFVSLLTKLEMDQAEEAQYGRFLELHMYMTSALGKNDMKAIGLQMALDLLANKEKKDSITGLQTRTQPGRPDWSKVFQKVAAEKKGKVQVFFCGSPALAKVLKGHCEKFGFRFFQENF

Sequence of NADPH oxidase 2 (Homo sapiens) (P04839 whole entry, looked up): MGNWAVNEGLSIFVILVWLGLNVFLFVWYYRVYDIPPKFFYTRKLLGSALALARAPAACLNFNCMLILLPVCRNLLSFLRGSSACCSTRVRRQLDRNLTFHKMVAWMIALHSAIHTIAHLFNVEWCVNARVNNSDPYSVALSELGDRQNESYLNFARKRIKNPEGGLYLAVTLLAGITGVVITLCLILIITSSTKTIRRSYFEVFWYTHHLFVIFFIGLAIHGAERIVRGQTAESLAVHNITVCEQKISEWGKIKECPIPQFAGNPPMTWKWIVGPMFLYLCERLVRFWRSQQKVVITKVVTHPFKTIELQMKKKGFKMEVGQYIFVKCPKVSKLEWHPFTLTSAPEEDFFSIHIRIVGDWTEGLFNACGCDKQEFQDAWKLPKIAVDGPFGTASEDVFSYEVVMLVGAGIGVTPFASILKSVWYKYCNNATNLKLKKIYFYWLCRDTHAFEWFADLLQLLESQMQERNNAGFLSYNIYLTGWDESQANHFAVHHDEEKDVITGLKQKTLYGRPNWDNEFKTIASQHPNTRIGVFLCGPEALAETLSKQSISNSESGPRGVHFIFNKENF
Sequence of NADPH oxidase 4 (Homo sapiens) (Q9NPH5 whole entry, looked up): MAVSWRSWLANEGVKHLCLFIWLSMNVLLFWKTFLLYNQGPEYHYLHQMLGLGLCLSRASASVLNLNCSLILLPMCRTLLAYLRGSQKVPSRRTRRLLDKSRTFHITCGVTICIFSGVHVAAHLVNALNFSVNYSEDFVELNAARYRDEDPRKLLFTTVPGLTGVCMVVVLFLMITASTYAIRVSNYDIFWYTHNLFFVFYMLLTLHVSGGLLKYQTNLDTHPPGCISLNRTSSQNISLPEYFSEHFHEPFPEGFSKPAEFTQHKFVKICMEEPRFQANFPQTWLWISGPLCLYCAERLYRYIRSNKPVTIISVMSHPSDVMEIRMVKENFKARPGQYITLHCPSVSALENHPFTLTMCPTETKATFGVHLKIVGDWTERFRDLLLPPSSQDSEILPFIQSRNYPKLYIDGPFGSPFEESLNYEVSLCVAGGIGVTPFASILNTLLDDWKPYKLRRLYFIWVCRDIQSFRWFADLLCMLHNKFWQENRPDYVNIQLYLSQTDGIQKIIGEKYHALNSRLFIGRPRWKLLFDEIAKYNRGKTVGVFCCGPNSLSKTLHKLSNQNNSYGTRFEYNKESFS
Sequence of Streptavidin (Streptomyces avidinii) (P22629 whole entry, looked up): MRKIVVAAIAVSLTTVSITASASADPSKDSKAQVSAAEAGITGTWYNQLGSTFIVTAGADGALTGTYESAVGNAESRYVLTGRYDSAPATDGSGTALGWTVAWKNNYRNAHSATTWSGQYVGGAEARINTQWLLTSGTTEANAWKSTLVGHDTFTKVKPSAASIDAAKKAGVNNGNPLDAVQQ
Sequence of Torsin-1A (Homo sapiens) (O14656 whole entry, looked up): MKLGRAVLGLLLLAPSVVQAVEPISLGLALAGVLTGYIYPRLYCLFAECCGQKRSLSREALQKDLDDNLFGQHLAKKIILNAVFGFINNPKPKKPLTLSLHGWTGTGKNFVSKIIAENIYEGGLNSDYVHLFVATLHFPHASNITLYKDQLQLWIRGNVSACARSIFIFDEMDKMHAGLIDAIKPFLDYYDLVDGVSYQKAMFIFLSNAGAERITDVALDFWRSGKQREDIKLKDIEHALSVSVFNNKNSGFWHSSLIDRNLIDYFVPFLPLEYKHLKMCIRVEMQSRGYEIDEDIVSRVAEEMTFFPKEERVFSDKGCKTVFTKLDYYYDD

| Structure (SMILES) | composite z-score [1] | z-score [2] | z-score [3] | z-score [4] | z-score [5] | composite z-score [6] | composite z-score [7] | composite z-score (Torsin-1A (Homo sapiens) [8]) | composite z-score (Torsin-1A (Homo sapiens) [9]) | composite z-score [10] | z-score [11] | composite z-score [12] | z-score [13] | z-score [14] | z-score [15] | z-score [16] | z-score [17] | z-score [18] | z-score [19] | z-score [20] |
| --- | --- | --- | --- | --- | --- | --- | --- | --- | --- | --- | --- | --- | --- | --- | --- | --- | --- | --- | --- | --- |
| CCO[C@H](c1cc(OC)cc([N+](=O)[O-])c1OC)[C@H](C)[C@@H](OC)[C@H](C)C=CCC(=O)OC | 0.018 | -0.267 (inactive) | -0.378 (inactive) | 0.0246 (inactive) | -0.183 (inactive) | -0.0837 | -0.183 | 0.388 | 0.294 | 0.628 | -0.321 (inactive) | 0.0367 | 2.26 (inactive) | 0.282 (inactive) | 0.528 (inactive) | 0.318 (inactive) | -0.421 | -1.73 (inactive) | -0.442 (inactive) | -1.11 |
| COc1ccc(COC(=O)NN=C2C[C@@H](O)[C@@H](O)[C@@H]3[C@@H]4C(=O)N(C[C@@H]5CCCO5)C(=O)[C@@H]4CC[C@@H]23)cc1 | 0.0073 | 0.0894 (inactive) | 1.2 (inactive) | 0.338 (inactive) | -0.959 (inactive) | 0.662 | -0.15 | 1.2 | 1 | 0.0407 | 1.08 (inactive) | -0.235 | 3.44 (inactive) | 0.415 (inactive) | 1.3 (inactive) | 0.18 (inactive) | -0.0088 | -0.682 (inactive) | 0.995 (inactive) | -0.0772 |
| O=C1[C@H]2[C@H]3[C@H](O)[C@H](O)CC(=NOC[C@@H](O)COCc4ccco4)[C@@H]3CC[C@H]2C(=O)N1c1cccc(Oc2ccccc2)c1 | -0.403 | -0.578 (inactive) | 0.626 (inactive) | -1.02 (inactive) | -0.009 (inactive) | 0.707 | -0.0986 | 0.419 | 0.94 | 0.537 | -1.26 (inactive) | -0.247 | 2.27 (inactive) | 0.802 (inactive) | 1.39 (inactive) | 0.157 (inactive) | -0.664 | 2.2 (inactive) | 1.32 (inactive) | 0.425 |
| CCCNC(=O)OC[C@H]1O[C@H](CCON=C[C@@H](C)[C@H](OCc2ccccc2)C(C)C)C=C[C@@H]1Oc1ccc(OC)cc1 | -0.146 | -1.1 (inactive) | -0.107 (inactive) | 1.28 (inactive) | -0.0248 (inactive) | -0.19 | -0.104 | -0.0998 | 0.733 | 0.0021 | -0.103 (inactive) | -0.105 | 1.77 (inactive) | -1.58 (inactive) | 0.141 (inactive) | -2.55 (inactive) | 2.11 | -1.7 (inactive) | 0.368 (inactive) | -0.574 |
| CCN1C(=O)[C@H]2[C@@H]3C(=CC[C@H]2C1=O)C(=O)[C@H]1O[C@H]1[C@H]3O | 0.116 | -5.2 (inactive) | 1.41 (inactive) | 2.79 (inactive) | 21.9 (active) | 0.49 | -0.183 | 0.734 | 0.348 | 1.64 | -1.08 (inactive) | -0.214 | 1.17 (inactive) | 0.497 (inactive) | 0.244 (inactive) | 0.282 (inactive) | -0.383 | 0.428 (inactive) | -1.86 (inactive) | 0.121 |
